An excerpt weighted towards active compounds, which were near 1.2% of everything screened.
RecA splice inh – Mtb RecA intein splicing inhibitors, primary screen, biochemical, fluorescence, HTS; 0.75% of 290,000 active; Protein RecA (Mycobacterium tuberculosis (strain ATCC 25618 / H37Rv)), P9WHJ3; cell-free RecA intein splicing; inhibition, % (test concentration not listed); in the data active = inhibition above about 30%
CCHF vOTU inh – CCHFV vOTU protease inhibitors, primary screen, biochemical, Pep-AMC substrate, fluorescence; Crimean-Congo hemorrhagic fever virus L polyprotein viral ovarian tumor (vOTU) protease …; inhibition, % at 11.5 µM; 0.55% of 370,000 active; AID 651958, 2012; in the data active = inhibition above about 30%
Rv3671c inh – Rv3671c serine protease inhibitors, primary screen, biochemical, fluorescence polarization, M. tuberculosis H37Rv; 0.048% of 320,000 active; AID 2606, 2010; inhibition, % at 5.96 µM; in the data active = inhibition above about 38%;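 note: extracellular domain of Rv3671c used as enzyme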
UGM FP inh – M. tuberculosis UGM enzyme inhibitors, primary screen, biochemical, fluorescence polarization, single point | UDP-galactopyranose mutase (Mycobacterium tuberculosis (strain ATCC 25618 / H37Rv)), … | 0.06% of 320,000 active | AID 504406, 2011 | purified UGM, fluorescence polarization probe displacement | inhibition, % at 10 µM; in the data active = inhibition above about 10%, passing the limit was not always enough
Mtb betalactam – beta-lactam sensitization of Mtb H37Rv, H37Rv; M. tuberculosis H37Rv growth with meropenem, percent inhibition; inhibition, % at 25 µM; 0.27% of 330,000 active;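 note: growth measured after seven days incubation then overnight dye step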
GFP chromo cs – counter-screen: blocks GFP chromophore formation, dose response, counter-screen, biochemical, fluorescence, homogeneous; shares compounds with RecA splice inh; cell-free GFP chromophore formation; EC50, µM; 83% of 2,100 active; AID 434968, 2010
Numbers stand for hits; i = inactive; ? = inconclusive; nt = no result shown. Unless noted, the rule behind the calls is not given here.

SMILES	RecA splice inh	CCHF vOTU inh	Rv3671c inh	UGM FP inh	Mtb betalactam	GFP chromo cs
CCOc1cc(NC2CS(=O)(=O)CC2O)c(OCC)cc1NC(=O)c1ccccc1 (stereo unspecified)	59.4	i	i	i	i	i
Cc1ccc(C)c(NC(=O)CN2C(=O)CCSc3ccccc32)c1	nt	i	nt	nt	nt	nt
N#CC1=C(N)Oc2nc(-c3ccccc3)[nH]c2C1c1cccnc1 (stereo unspecified)	78	i	i	i	i	23
CCOc1cccc(-c2cc(=O)[nH][nH]2)c1	96.8	i	i	i	i	2.53
CCc1nc2c(OCCC3CCCCC3)cccn2c1N(C)C(=O)c1ccc(OC)cc1	nt	i	nt	nt	nt	nt
O=C(c1ccc(Oc2ccc(C(F)(F)F)cn2)cc1)N1CCN(c2ccccc2)CC1	i	i	i	i	i	nt
O=c1[nH]c(/C=C/c2cccnc2)c([N+](=O)[O-])c(=O)[nH]1	40.8	i	i	i	i	i
COc1ccc(Cn2cc(COC(=O)Nc3ccc(F)cc3)nn2)cc1	nt	i	nt	nt	nt	nt
CC[C@@H](CCCCCCCn1ccc2ccccc21)CCC(=O)N(c1ccccc1)c1ccccc1	nt	i	nt	nt	nt	nt
Cc1ccc(S(=O)(=O)N2[C@@H](c3ccc(Cl)cc3)C(C(=O)O)=CC[C@H]2c2ccc(C(C)C)cc2)cc1	nt	i	i	i	i	nt
CCN(CC)c1ccc(/C=N/Nc2nc(C)cc(=O)[nH]2)c(O)c1	39	i	i	i	i	i
COc1ccc2[nH]c(CN3CCC(CO)(CCOc4ccccc4)CC3)c(C)c2c1	40	i	i	i	i	i
CC1=NNC(=O)C1Cc1ccccc1 (stereo unspecified)	96	i	i	i	i	0.66
O=C(Cc1cc(=O)[nH][nH]1)N/N=C/c1c(Cl)cccc1Cl	70	i	i	i	i	12
COc1cc(/C=C/C(=O)OCC(=O)Nc2ccccc2Sc2ccc(Cl)cc2)ccc1O	36	i	i	i	i	i
COc1ccc(N2C(=O)C(Cl)=C(N3CCN(Cc4ccccc4)CC3)C2=O)cc1	69	nt	nt	nt	nt	7.1
COc1ccc(/C=C2/C(=O)N(Cc3ccccc3)N=C2C)cc1	59	i	i	i	i	7.3
O=C(/C=C/c1ccccc1[N+](=O)[O-])N1CCCCC1	i	i	i	i	i	nt
COC(=O)c1ccc(C(c2c(C)[nH][nH]c2=O)c2c(C)[nH][nH]c2=O)cc1	94.6	i	i	i	i	1.42
C[C@H]1COc2cc(Br)ccc2S(=O)(=O)N1Cc1cn(Cc2ccccc2)nn1	nt	i	nt	nt	nt	nt
CN(C)c1ccc(C=c2c3ccccc3n3c2c2ccccc2[n+]3C)cc1	nt	i	nt	nt	nt	nt
COC(=O)[C@]1(CNC(=O)c2cc(F)ccc2F)CC(=O)N(C)[C@@H]1c1ccccc1	nt	i	nt	nt	nt	nt
CC(C)(C)c1ccc(-c2cn(C[C@H](Cc3ccccc3)n3c(=O)c4ccccc4n3Cc3ccco3)nn2)cc1	nt	i	nt	nt	nt	nt
O=C(c1c[nH]c(C(=O)C(Cl)(Cl)Cl)c1)c1ccccc1Cl	31.9	i	i	i	i	25
CC(=O)NCC(=O)OCC(=O)Nc1ccc(C(C)=O)cc1	i	i	i	i	i	nt
SMILES	RecA splice inh	CCHF vOTU inh	Rv3671c inh	UGM FP inh	Mtb betalactam	GFP chromo cs
N=c1n(Cc2ccccc2)c2ccccc2n1CC(O)COc1ccc(Cl)cc1Cl (stereo unspecified)	31.9	i	nt	nt	nt	i
COC(=O)C(C#N)C(c1cccnc1)c1c(C)[nH][nH]c1=O (stereo unspecified)	85.3	i	i	i	i	7.79
CCN(C(=O)CSc1ncccc1C(=O)Oc1cccc([N+](=O)[O-])c1)c1cccc(C)c1	32.8	i	i	i	i	?
CCCCCC(=O)O[C@]1(C(C)=O)CC[C@H]2[C@@H]3CCC4=CC(=O)CC[C@]4(C)[C@H]3CC[C@@]21C	32.9	i	i	i	i	i
O=c1oc2cc(Oc3c([N+](=O)[O-])cc(C(F)(F)F)cc3[N+](=O)[O-])ccc2c2c1CCCC2	41.5	i	i	i	i	0.962
CC(=O)Nc1c(-c2ccc(C)cc2)nc2ncccn12	nt	i	nt	nt	nt	nt
O=C(NC(=S)NNC(=O)c1ccc(Cl)cc1Cl)c1cccnc1	i	i	i	nt	i	nt
CC(=O)Oc1c(Br)cc(N(C(C)=O)S(=O)(=O)c2ccccc2)c2ccccc12	36.6	i	i	i	i	5.3
C#CC(=O)N(c1cc(OC)ccc1OC)C(C(=O)NC1CCCC1)c1cccs1 (stereo unspecified)	31.3	nt	i	i	i	2.94
O=C(CCl)Nc1c(C(=O)Nc2ccc3c(c2)OCCO3)oc2ccccc12	31	i	i	i	i	3.6
Cc1nn(-c2ccccc2)c(Cl)c1/C=C1\SC(=S)N(CCCCCC(=O)O)C1=O	37.3	i	i	i	i	27.5
Cc1cccc(-n2c3nc(=O)[nH]c(=O)c-3cc3cc([N+](=O)[O-])ccc32)c1	i	i	i	i	i	nt
C=CCSC(=C(C#N)C#N)c1cc2c([nH]1)CCCC2	70.3	i	i	i	i	16.9
O=C(OCc1cn(Cc2cccc(C(F)(F)F)c2)nn1)N1CCOCC1	nt	i	nt	nt	nt	nt
Cc1ccc(SCc2[nH]nc3c2C(c2ccc(C)o2)C(C#N)=C(N)O3)cc1 (stereo unspecified)	37	i	i	i	?	i
Cc1ccc(C[n+]2c(-c3ccc(C)cc3)cc(-c3ccc(C)cc3)cc2-c2ccc(C)cc2)cc1	56	nt	i	i	i	14
CS(=O)(=O)c1ncc(Cl)c(C(=O)Nc2ccc(OC(F)F)cc2)n1	78.9	nt	i	i	i	11.5
COC(=O)c1ccc(S(=O)(=O)N2CCC(NC(=O)Cc3ccccc3)CC2)cc1	nt	i	nt	nt	nt	nt
O=C(Cc1cc(=O)[nH][nH]1)N/N=C/c1c(F)cccc1Cl	95	i	i	i	i	7.9
N#CCC[C@H]1CC[C@]2(CCCN(Cc3ccc(Br)cc3)C2)O1	nt	i	nt	nt	nt	nt
COc1ccc(C(C(=O)NC2CCCCC2)N(C(=O)CCl)c2cccc(Cl)c2)cc1 (stereo unspecified)	59	i	i	i	i	?
COc1ccc(S[C@]2(C(=O)NCC(C)C)CC(=O)N[C@@H]2c2ccc(OC)cc2)cc1	nt	i	nt	nt	nt	nt
CCOC(=O)C1CCC2(CC1)C(C#N)=C(N)Oc1n[nH]c(C)c12 (stereo unspecified)	79.0	i	i	i	i	i
C=CCN1[C@H](CC(C)C)COc2cccc(N3CCSCC3)c2S1(=O)=O	nt	i	nt	nt	nt	nt

Screens as filed in PubChem.
